# Measurements taken from PubChem BioAssay AID588496 (NMMLSC, 2011).
# The other results are listed elsewhere or left out. The source made the active and inactive calls.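 The calls were made as follows: active = compounds that dim the fluorescent label, raw bead signal shifting by over 33 units between lowest and highest dose; inactive = the rest.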
# Assay: bead-bound aptamer signal quenching artefacts – biochemical, powder set 1, flow cytometry, artefact control for GRK2 aptamer binding project, dose response (AID 588496)
# Conditions: Bead-bound FAM RNA aptamer fluorescence quenching; MCF span: fluorescence change max-min concentration, stronger effect = higher value; fluorescence ratio to DMSO: at 11.1 µM, stronger effect = lower value
Structure (SMILES),MCF span,fluorescence ratio to DMSO
O=C(CCS(=O)(=O)c1ccc(Br)cc1)NCCc1ccc(Cl)cc1,3.2,99% (inactive)
COc1ccc(Cl)cc1NC(=O)CCS(=O)(=O)c1ccc(Br)cc1,-1.1,98% (inactive)
